Laboratory results as given in the supplement of paper PMC11732987, “Enantioselective OTUD7B fragment discovery through chemoproteomics screening and high-throughput optimisation” (Communications Chemistry, 2025).

Tests used:
Assay in all cases: log2 ratio of Biotin-Ahx-Ub-VS probe labelling (fragment/DMSO); higher = less target engagement (more negative = stronger competition), active = hit call of the paper (q ≤ 0.05, log2 ratio ≤ -1)
Conditions in all cases: compound concentration: 200 uM; treatment time: 3 h
USP42 = target: T1, USP42 (UniProt Q9H9J4)
T1 sequence (whole entry): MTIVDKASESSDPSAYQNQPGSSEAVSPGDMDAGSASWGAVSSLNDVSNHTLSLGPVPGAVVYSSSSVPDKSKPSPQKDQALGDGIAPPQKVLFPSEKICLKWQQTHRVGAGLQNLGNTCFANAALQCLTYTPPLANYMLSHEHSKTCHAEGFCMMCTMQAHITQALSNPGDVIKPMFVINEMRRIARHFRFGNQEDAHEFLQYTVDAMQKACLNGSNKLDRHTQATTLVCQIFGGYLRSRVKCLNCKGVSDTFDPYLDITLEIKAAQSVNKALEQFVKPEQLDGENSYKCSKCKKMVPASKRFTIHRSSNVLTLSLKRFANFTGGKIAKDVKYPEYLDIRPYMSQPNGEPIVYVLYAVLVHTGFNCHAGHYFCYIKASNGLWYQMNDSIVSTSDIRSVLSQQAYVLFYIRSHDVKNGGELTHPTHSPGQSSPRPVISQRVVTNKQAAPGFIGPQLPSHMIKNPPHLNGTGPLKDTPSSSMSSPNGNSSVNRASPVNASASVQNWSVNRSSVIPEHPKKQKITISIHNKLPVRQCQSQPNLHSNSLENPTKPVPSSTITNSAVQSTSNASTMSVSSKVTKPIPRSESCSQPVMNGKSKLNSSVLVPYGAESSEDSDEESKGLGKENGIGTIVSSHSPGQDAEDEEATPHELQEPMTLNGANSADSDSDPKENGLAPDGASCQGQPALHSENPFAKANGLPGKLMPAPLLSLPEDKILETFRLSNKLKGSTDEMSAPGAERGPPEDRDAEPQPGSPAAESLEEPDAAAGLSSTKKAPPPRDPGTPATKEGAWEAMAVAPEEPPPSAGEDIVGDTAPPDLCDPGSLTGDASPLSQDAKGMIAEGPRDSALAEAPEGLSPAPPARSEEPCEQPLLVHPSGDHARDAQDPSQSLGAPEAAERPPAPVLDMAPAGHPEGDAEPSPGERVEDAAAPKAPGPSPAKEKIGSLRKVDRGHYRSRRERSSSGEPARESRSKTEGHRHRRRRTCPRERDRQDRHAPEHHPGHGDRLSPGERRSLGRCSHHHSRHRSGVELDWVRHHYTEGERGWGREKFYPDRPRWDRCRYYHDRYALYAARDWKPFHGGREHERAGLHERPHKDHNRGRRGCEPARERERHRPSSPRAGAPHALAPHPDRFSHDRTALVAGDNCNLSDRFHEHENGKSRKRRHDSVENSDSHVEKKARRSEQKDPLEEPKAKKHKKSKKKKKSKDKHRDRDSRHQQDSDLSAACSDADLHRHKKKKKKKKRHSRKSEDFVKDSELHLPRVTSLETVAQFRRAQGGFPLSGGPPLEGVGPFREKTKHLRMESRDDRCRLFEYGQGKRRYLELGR
How it was run: (§1)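 Labelled DUBs from HEK293T lysate were NeutrAvidin-enriched, digested with LysC and trypsin, and run by diaPASEF LC-MS/MS. Before that, each 495 µg sample in Tris/CHAPS/IGEPAL buffer with protease inhibitors was treated in triplicate with fragment at 200 µM or vehicle for 3 h, then with Biotin-Ahx-Ub-VS at 0.5 µM final for 1 h. Values are average log2 ratios of fragment over vehicle by unpaired t-test, based on global-median-normalised Spectronaut label-free quantities from proteins with ≥2 unique peptides.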

USP46 = USP46 (UniProt P62068)
How it was run: as §1

USP47 = target: T2, USP47 (UniProt Q96K76)
T2 sequence (whole entry): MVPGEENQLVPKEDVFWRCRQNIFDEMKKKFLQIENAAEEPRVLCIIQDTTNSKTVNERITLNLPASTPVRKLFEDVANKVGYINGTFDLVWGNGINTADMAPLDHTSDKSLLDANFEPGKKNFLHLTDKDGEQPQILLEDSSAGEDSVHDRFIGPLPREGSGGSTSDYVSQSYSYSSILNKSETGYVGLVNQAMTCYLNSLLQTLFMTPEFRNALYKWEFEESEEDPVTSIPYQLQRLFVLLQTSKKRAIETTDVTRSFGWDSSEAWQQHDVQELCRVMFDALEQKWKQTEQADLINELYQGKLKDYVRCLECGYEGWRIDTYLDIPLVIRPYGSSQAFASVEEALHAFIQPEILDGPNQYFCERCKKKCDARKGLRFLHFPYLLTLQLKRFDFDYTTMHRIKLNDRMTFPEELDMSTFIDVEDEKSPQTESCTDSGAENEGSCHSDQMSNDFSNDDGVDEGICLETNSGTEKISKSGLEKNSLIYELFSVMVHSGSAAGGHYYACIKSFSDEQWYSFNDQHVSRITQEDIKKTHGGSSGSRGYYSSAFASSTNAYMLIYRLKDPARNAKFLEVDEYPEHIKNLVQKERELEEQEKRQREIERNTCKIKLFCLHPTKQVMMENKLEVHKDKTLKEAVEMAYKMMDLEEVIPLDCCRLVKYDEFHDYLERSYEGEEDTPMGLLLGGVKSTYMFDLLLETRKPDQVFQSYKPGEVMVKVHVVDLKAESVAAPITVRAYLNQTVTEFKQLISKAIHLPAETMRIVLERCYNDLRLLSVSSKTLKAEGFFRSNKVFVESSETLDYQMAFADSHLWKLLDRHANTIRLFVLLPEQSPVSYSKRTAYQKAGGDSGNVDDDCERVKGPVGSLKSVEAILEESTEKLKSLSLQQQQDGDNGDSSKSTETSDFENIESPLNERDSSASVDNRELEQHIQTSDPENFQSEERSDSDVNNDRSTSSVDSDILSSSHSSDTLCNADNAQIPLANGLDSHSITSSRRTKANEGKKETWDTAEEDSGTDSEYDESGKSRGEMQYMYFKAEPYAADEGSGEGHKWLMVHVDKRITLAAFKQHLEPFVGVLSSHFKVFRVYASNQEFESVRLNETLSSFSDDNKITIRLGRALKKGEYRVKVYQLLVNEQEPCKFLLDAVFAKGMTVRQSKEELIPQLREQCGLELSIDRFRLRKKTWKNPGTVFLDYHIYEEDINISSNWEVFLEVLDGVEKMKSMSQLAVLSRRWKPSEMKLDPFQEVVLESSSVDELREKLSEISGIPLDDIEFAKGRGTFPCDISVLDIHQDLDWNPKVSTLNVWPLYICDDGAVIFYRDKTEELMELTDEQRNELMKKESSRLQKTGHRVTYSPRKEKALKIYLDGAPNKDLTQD
How it was run: as §1

USP48 = target: T3, USP48 (UniProt Q86UV5)
T3 sequence (whole entry): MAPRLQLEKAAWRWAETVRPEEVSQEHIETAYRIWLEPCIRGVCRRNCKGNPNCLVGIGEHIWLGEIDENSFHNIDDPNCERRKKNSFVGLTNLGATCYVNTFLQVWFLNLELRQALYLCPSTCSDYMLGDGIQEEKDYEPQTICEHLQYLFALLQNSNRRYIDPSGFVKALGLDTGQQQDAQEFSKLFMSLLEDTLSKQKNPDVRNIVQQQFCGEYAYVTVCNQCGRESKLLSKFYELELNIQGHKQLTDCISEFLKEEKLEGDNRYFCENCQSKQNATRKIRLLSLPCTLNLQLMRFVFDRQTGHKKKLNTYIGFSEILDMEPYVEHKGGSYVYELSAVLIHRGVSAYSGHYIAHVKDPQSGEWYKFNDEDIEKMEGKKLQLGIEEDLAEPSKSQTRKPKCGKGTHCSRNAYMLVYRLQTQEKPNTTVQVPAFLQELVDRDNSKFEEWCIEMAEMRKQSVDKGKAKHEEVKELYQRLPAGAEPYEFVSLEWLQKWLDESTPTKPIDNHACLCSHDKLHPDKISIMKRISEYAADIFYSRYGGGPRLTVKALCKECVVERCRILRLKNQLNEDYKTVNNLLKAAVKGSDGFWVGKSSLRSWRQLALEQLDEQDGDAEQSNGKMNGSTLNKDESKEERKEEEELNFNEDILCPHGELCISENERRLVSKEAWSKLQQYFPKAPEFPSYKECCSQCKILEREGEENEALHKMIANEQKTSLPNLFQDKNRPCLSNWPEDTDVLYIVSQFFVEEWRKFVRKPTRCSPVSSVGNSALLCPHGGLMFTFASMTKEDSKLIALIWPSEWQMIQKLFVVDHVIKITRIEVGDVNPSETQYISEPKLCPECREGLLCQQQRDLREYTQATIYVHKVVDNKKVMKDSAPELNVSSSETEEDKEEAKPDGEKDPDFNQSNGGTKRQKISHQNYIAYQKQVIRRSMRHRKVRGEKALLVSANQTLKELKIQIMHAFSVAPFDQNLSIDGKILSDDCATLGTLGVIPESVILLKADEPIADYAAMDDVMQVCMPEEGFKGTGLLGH
How it was run: as §1

USP5 = target: T4, USP5 (UniProt P45974)
T4 sequence (whole entry): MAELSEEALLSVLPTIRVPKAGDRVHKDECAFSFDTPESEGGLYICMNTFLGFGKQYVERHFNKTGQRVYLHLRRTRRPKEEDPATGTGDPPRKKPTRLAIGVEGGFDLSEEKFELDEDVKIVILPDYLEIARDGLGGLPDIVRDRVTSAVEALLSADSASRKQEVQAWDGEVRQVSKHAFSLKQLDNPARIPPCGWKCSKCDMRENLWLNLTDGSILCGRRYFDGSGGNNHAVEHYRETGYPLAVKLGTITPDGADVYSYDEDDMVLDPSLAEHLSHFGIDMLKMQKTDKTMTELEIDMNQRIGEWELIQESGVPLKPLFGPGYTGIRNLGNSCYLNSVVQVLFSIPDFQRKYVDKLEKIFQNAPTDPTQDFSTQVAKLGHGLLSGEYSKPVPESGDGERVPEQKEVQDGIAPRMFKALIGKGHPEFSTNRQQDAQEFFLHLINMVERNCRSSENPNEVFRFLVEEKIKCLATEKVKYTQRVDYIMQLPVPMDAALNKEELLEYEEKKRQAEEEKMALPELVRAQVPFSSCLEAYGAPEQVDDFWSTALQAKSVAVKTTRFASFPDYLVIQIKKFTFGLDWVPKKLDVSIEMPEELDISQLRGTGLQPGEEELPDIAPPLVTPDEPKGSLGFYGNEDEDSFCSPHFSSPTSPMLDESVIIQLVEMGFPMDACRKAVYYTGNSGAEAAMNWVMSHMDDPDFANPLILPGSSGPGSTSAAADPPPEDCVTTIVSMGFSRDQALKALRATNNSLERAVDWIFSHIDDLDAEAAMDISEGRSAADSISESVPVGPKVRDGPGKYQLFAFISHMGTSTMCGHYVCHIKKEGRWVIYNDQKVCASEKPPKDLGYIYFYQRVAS
How it was run: as §1

USP54 = USP54 (UniProt Q70EL1)
How it was run: as §1

USP7 = USP7 (UniProt Q93009)
How it was run: as §1

USP8 = target: T5, USP8 (UniProt P40818)
T5 sequence (whole entry): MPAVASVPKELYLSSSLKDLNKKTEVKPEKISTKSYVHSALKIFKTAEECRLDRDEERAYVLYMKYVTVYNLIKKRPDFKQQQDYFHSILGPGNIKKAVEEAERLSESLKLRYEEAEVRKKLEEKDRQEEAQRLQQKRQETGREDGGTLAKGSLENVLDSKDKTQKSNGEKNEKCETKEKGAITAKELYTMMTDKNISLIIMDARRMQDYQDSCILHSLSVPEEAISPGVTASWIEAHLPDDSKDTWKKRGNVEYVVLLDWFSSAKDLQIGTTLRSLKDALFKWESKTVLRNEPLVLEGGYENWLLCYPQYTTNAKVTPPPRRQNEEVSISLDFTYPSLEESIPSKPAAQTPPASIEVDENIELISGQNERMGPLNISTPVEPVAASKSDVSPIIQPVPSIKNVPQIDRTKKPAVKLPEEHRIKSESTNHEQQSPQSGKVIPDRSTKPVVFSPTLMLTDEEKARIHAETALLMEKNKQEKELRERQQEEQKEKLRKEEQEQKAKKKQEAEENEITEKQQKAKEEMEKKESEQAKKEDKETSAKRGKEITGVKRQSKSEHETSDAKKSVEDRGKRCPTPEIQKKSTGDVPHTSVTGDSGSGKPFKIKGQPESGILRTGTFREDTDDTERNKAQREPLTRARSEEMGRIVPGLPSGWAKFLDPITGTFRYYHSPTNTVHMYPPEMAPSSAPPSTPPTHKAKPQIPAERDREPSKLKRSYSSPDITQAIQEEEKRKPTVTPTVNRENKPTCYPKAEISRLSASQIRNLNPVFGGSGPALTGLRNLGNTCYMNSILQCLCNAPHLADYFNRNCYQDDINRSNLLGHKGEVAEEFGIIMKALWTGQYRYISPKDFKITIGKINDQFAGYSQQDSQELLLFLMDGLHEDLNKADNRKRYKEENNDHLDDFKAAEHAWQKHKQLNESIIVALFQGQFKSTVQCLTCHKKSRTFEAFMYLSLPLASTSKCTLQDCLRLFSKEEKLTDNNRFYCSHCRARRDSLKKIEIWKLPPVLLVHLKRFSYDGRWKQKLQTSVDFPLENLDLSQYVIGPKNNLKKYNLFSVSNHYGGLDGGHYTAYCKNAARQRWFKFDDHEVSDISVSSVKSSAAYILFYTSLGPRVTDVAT
How it was run: as §1

USP9X = USP9X (UniProt Q93008)
How it was run: as §1

UniProt O00487 = target: UniProt O00487
How it was run: as §1

Measured: log2 ratio of Biotin-Ahx-Ub-VS probe labelling

USP54, sequence (Q70EL1 whole entry): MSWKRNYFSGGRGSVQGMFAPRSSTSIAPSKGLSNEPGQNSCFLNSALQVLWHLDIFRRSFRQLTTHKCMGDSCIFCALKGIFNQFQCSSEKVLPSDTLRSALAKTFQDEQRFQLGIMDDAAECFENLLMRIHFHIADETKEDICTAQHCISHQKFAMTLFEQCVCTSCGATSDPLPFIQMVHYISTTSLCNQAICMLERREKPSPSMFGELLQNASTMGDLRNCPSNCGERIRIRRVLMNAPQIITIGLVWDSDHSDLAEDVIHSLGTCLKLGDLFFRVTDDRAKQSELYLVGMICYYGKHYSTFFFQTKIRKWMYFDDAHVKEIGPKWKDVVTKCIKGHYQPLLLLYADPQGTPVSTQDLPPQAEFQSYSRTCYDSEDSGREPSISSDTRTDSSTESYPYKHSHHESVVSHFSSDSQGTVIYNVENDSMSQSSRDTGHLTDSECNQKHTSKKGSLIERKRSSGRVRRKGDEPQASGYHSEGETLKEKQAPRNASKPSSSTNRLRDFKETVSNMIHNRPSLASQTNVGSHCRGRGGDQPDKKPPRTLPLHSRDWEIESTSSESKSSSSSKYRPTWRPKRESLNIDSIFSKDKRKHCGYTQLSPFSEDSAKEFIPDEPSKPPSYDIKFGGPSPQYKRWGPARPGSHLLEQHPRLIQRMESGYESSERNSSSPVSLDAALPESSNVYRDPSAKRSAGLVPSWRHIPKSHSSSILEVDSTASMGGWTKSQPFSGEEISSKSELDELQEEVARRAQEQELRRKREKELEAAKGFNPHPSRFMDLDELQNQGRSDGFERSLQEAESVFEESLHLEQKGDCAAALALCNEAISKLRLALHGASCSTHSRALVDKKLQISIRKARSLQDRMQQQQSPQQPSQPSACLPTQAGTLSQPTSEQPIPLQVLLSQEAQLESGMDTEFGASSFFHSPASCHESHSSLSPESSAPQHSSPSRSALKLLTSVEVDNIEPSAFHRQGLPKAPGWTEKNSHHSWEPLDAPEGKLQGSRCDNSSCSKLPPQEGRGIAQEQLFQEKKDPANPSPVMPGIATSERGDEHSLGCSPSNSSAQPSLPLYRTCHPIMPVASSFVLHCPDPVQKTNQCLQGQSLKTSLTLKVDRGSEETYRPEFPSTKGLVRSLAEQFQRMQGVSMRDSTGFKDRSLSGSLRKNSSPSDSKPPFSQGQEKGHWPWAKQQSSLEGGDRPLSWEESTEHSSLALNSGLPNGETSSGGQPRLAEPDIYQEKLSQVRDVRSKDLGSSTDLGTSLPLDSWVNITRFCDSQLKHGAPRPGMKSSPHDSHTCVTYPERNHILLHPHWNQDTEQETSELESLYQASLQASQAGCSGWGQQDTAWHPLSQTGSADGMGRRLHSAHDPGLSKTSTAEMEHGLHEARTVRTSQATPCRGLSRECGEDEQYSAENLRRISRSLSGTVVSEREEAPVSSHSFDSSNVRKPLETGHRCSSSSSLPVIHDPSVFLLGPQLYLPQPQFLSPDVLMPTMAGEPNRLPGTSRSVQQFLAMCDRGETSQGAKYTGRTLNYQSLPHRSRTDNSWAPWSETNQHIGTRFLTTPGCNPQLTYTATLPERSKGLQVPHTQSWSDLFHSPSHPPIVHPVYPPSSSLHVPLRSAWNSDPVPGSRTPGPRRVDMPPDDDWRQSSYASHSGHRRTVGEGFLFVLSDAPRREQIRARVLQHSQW
UniProt O00487, sequence (O00487 whole entry): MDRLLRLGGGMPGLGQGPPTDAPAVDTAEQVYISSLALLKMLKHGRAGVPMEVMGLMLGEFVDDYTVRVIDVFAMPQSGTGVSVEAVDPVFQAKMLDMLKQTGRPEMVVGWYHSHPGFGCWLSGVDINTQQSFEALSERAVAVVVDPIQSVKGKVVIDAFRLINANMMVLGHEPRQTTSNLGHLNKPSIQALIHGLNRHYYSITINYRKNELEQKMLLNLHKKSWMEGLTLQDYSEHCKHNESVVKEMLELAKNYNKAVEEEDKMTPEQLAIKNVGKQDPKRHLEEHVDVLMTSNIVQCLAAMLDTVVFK
USP9X, sequence (Q93008 whole entry): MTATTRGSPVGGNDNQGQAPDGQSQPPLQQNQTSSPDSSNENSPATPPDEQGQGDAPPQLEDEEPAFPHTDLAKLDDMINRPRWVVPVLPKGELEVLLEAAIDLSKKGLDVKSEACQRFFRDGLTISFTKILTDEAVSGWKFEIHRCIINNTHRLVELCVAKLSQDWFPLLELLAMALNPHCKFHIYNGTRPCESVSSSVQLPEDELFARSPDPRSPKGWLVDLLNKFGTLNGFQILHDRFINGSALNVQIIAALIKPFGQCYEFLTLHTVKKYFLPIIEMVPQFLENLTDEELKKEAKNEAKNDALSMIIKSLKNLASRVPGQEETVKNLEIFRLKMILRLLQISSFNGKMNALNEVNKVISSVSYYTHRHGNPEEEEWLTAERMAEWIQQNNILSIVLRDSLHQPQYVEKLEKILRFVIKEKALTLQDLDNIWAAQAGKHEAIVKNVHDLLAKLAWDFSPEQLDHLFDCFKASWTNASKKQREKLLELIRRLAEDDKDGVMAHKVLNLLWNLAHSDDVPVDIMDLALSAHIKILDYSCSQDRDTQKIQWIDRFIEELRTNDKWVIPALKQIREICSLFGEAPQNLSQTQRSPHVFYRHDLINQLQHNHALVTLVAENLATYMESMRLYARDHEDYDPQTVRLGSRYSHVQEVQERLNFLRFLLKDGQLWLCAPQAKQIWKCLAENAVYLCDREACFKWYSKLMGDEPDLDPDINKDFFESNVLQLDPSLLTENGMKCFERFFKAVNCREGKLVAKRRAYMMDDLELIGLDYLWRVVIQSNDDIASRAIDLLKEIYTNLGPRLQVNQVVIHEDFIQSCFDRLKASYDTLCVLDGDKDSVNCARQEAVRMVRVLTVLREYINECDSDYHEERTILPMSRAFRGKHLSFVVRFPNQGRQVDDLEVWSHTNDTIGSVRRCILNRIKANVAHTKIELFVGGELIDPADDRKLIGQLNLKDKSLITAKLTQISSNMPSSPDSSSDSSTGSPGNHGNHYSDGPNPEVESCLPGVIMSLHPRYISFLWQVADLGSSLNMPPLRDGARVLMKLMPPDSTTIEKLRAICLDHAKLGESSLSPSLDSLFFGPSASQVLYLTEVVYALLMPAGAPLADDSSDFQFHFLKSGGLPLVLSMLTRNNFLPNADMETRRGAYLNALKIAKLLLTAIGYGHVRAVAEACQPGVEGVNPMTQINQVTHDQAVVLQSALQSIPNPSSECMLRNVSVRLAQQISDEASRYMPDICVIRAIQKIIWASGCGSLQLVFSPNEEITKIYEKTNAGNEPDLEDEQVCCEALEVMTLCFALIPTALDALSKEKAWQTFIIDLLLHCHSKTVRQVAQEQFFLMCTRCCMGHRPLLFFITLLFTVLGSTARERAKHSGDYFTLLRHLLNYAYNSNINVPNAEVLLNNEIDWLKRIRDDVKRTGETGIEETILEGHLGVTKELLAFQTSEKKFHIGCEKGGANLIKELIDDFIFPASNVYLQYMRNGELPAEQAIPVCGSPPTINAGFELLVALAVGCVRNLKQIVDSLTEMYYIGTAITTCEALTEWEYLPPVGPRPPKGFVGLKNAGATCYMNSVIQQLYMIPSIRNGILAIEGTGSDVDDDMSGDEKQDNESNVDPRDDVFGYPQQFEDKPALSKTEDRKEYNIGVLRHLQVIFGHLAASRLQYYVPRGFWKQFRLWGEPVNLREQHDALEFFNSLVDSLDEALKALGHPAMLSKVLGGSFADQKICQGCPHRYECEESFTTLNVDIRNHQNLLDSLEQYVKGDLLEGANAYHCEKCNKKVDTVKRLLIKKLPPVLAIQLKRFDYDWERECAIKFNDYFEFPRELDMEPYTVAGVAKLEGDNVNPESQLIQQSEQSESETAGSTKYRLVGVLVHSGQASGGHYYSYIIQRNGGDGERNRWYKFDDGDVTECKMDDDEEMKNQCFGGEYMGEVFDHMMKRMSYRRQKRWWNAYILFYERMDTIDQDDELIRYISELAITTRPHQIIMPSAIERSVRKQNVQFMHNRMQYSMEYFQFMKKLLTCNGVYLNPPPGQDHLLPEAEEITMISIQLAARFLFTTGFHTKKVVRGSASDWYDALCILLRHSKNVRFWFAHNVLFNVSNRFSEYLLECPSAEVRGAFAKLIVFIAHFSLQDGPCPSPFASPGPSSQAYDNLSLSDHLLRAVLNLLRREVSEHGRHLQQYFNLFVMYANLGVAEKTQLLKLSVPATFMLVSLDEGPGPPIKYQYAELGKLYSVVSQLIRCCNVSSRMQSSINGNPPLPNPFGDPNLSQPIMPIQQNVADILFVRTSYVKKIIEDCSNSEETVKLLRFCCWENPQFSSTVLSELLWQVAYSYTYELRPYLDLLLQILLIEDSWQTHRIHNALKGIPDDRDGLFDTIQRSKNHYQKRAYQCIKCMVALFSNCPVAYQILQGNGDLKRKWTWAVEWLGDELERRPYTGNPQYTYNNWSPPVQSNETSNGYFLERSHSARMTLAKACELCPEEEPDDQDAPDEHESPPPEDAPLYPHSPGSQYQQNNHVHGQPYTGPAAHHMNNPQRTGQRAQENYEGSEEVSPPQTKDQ
USP46, sequence (P62068 whole entry): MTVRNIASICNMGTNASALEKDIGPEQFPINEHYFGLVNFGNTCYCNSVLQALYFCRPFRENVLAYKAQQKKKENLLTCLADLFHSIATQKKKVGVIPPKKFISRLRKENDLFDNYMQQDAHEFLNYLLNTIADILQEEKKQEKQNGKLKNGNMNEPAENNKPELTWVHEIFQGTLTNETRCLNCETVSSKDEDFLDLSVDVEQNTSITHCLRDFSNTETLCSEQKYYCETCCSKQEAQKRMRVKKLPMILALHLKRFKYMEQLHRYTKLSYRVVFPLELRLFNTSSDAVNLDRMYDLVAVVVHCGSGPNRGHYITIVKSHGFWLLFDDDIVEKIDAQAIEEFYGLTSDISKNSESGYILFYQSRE

NC(=O)C(Cc1ccccc1)NC(=O)CCl (stereo not given)
inactive: USP42 -0.119 | USP46 0.0497 | USP47 -0.239 | USP48 -0.238 | USP5 0.0132 | USP54 0.357 | USP7 -0.174 | USP8 -0.047 | USP9X -0.099 | UniProt O00487 -0.162
